Experimental data from PubChem BioAssay AID1159580 (chemical genetic matrix, 2015).
About 2,000 (36%) of roughly 5,500 compounds were called active. Not shown: some 18% with an inconclusive outcome. Cut-off read from the data, not from the text of the source: active = normalized growth mostly below about 0.91 (no sharp cut-off); inconclusive = no clear call, values can overlap the other calls; inactive = mostly above about 0.92. This is one part of the list.

Experiment: chemical genetic growth profiling, strain panel (AID 1159580);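 note: tested at 20 µM; growth read once vehicle control cultures reached saturation at 30 °C; 1 = growth at the plate median or of vehicle wells; lower values mean less growth of the strain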
Conditions: growth OD
[1] = S. cerevisiae deletion strains, locus YDL101C, strain DUN1, stronger effect = lower value
[2] = S. cerevisiae deletion strains, locus YHR030C, strain SLT2, stronger effect = lower value

Measured: normalized growth

O=[N+]([O-])c1ccc(Sc2ccccc2)c([N+](=O)[O-])c1
active: S. cerevisiae deletion strains, locus YAR019C, strain CDC15, stronger effect = lower value 0.862 | S. cerevisiae deletion strains, locus YBL105C, strain PKC1, stronger effect = lower value 0.894 | S. cerevisiae deletion strains, locus YBR135W, strain CKS1, stronger effect = lower value 0.874 | S. cerevisiae deletion strains, locus YBR136W, strain MEC1, stronger effect = lower value 0.884 | S. cerevisiae deletion strains, locus YBR160W, strain CDC28, stronger effect = lower value 0.896 | S. cerevisiae deletion strains, locus YDL017W, strain CDC7, stronger effect = lower value 0.89 | S. cerevisiae deletion strains, locus YDL028C, strain MPS1, stronger effect = lower value 0.888 | [1] 0.876 | S. cerevisiae deletion strains, locus YDL108W, strain KIN28, stronger effect = lower value 0.88 | S. cerevisiae deletion strains, locus YDL132W, strain cdc53, stronger effect = lower value 0.867 | S. cerevisiae deletion strains, locus YDL214C, strain PRR2, stronger effect = lower value 0.695 | S. cerevisiae deletion strains, locus YDR054C, strain cdc34, stronger effect = lower value 0.83 | S. cerevisiae deletion strains, locus YDR226W, strain ADK1, stronger effect = lower value 0.858 | S. cerevisiae deletion strains, locus YFL009W, strain cdc4, stronger effect = lower value 0.847 | S. cerevisiae deletion strains, locus YFL029C, strain CAK1, stronger effect = lower value 0.866 | S. cerevisiae deletion strains, locus YFR003C, strain YPI1, stronger effect = lower value 0.886 | S. cerevisiae deletion strains, locus YGR092W, strain DBF2, stronger effect = lower value 0.271 | [2] 0.492 | S. cerevisiae deletion strains, locus YHR205W, strain SCH9, stronger effect = lower value 0.522 | S. cerevisiae deletion strains, locus YIL147C, strain SLN1, stronger effect = lower value 0.885 | S. cerevisiae deletion strains, locus YJL128C, strain PBS2, stronger effect = lower value 0.757 | S. cerevisiae deletion strains, locus YJR016C, strain ILV3, stronger effect = lower value 0.877 | S. cerevisiae deletion strains, locus YKL048C, strain ELM1, stronger effect = lower value 0.71 | S. cerevisiae deletion strains, locus YKL067W, strain YNK1, stronger effect = lower value 0.691 | S. cerevisiae deletion strains, locus YKL101W, strain HSL1, stronger effect = lower value 0.662 | S. cerevisiae deletion strains, locus YKL193C, strain SDS22, stronger effect = lower value 0.876 | S. cerevisiae deletion strains, locus YLR113W, strain HOG1, stronger effect = lower value 0.396 | S. cerevisiae deletion strains, locus YLR133W, strain CKI1, stronger effect = lower value 0.717 | S. cerevisiae deletion strains, locus YMR001C, strain CDC5, stronger effect = lower value 0.868 | S. cerevisiae deletion strains, locus YMR205C, strain PFK2 (second series), stronger effect = lower value 0.678 | S. cerevisiae deletion strains, locus YMR277W, strain FCP1, stronger effect = lower value 0.868 | S. cerevisiae deletion strains, locus YNL006W, strain LST8, stronger effect = lower value 0.87 | S. cerevisiae deletion strains, locus YNL161W, strain CBK1, stronger effect = lower value 0.864 | S. cerevisiae deletion strains, locus YNL207W, strain RIO2, stronger effect = lower value 0.859 | S. cerevisiae deletion strains, locus YNL222W, strain SSU72, stronger effect = lower value 0.88 | S. cerevisiae deletion strains, locus YOL078W, strain AVO1, stronger effect = lower value 0.867 | S. cerevisiae deletion strains, locus YOL136C, strain PFK27, stronger effect = lower value 0.65 | S. cerevisiae deletion strains, locus YOR329C, strain SCD5, stronger effect = lower value 0.884 | S. cerevisiae deletion strains, locus YPL209C, strain IPL1, stronger effect = lower value 0.883 | S. cerevisiae deletion strains, locus YPL256C, strain CLN2, stronger effect = lower value 0.428 | S. cerevisiae deletion strains, locus YPR025C, strain CCL1, stronger effect = lower value 0.893 | S. cerevisiae deletion strains, locus YPR106W, strain ISR1, stronger effect = lower value 0.849 | S. cerevisiae deletion strains, locus YPR111W, strain DBF20, stronger effect = lower value 0.812 | S. cerevisiae deletion strains, strain NNK1, stronger effect = lower value 0.796 | S. cerevisiae deletion strains, strain TSCII, stronger effect = lower value 0.853
inactive: S. cerevisiae deletion strains, locus YDR052C, strain DBF4, stronger effect = lower value 0.913 | S. cerevisiae deletion strains, locus YDR477W, strain SNF1, stronger effect = lower value 0.75 | S. cerevisiae deletion strains, locus YER123W, strain YCK3, stronger effect = lower value 0.685 | S. cerevisiae deletion strains, locus YER133W, strain GLC7, stronger effect = lower value 0.803 | S. cerevisiae deletion strains, locus YFR019W, strain FAB1, stronger effect = lower value 0.84 | S. cerevisiae deletion strains, locus YFR028C, strain CDC14, stronger effect = lower value 0.899 | S. cerevisiae deletion strains, locus YGR040W, strain KSS1, stronger effect = lower value 0.784 | S. cerevisiae deletion strains, locus YGR052W, strain FMP48, stronger effect = lower value 0.706 | S. cerevisiae deletion strains, locus YHR079C, strain IRE1, stronger effect = lower value 0.655 | S. cerevisiae deletion strains, locus YHR082C, strain KSP1, stronger effect = lower value 0.719 | S. cerevisiae deletion strains, locus YJL095W, strain BCK1, stronger effect = lower value 0.673 | S. cerevisiae deletion strains, locus YJL157C, strain FAR1, stronger effect = lower value 0.748 | S. cerevisiae deletion strains, locus YJR066W, strain TOR1 (second series), stronger effect = lower value 0.756 | S. cerevisiae deletion strains, locus YJR066W, strain TOR1, stronger effect = lower value 0.748 | S. cerevisiae deletion strains, locus YKL203C, strain TOR2, stronger effect = lower value 0.785 | S. cerevisiae deletion strains, locus YLR403W, strain SFP1, stronger effect = lower value 0.758 | S. cerevisiae deletion strains, locus YML070W, strain DAK1, stronger effect = lower value 0.689 | S. cerevisiae deletion strains, locus YNL020C, strain ARK1, stronger effect = lower value 0.733 | S. cerevisiae deletion strains, locus YNL183C, strain NPR1, stronger effect = lower value 0.708 | S. cerevisiae deletion strains, locus YNL307C, strain MCK1 (second series), stronger effect = lower value 0.704 | S. cerevisiae deletion strains, locus YOR061W, strain CKA2, stronger effect = lower value 0.768 | S. cerevisiae deletion strains, locus YOR119C, strain RIO1, stronger effect = lower value 0.806 | S. cerevisiae deletion strains, locus YOR231W, strain MKK1, stronger effect = lower value 0.64 | S. cerevisiae deletion strains, locus YPL031C, strain PHO85, stronger effect = lower value 0.73 | S. cerevisiae deletion strains, locus YPL153C, strain RAD53, stronger effect = lower value 0.723 | S. cerevisiae deletion strains, locus YPL204W, strain HRR25, stronger effect = lower value 0.727

CC(=O)c1ccc(Sc2ccccn2)c([N+](=O)[O-])c1
inactive: S. cerevisiae deletion strains, locus YAL013W, strain DEP1, stronger effect = lower value 0.996 | S. cerevisiae deletion strains, locus YBR229C, strain ROT2, stronger effect = lower value 1 | S. cerevisiae deletion strains, locus YCL061C, strain MRC1, stronger effect = lower value 1.02 | [1] 1.01 | S. cerevisiae deletion strains, locus YDR150W, strain NUM1, stronger effect = lower value 0.985 | S. cerevisiae deletion strains, locus YEL061C, strain CIN8, stronger effect = lower value 0.974 | S. cerevisiae deletion strains, locus YGR078C, strain PAC10, stronger effect = lower value 0.986 | [2] 0.71 | S. cerevisiae deletion strains, locus YHR087W, strain rtc3, stronger effect = lower value 1.01 | S. cerevisiae deletion strains, locus YJL187C, strain SWE1, stronger effect = lower value 0.98 | S. cerevisiae deletion strains, locus YJR043C, strain POL32, stronger effect = lower value 1.01 | S. cerevisiae deletion strains, locus YJR075W, strain HOC1, stronger effect = lower value 0.973 | S. cerevisiae deletion strains, locus YKL190W, strain CNB1, stronger effect = lower value 0.997 | S. cerevisiae deletion strains, locus YLR039C, strain RIC1, stronger effect = lower value 0.849 | S. cerevisiae deletion strains, locus YLR058C, strain SHM2 (second series), stronger effect = lower value 0.991 | S. cerevisiae deletion strains, locus YLR085C, strain ARP6, stronger effect = lower value 0.835 | S. cerevisiae deletion strains, locus YLR262C, strain YPT6, stronger effect = lower value 0.822 | S. cerevisiae deletion strains, locus YML094W, strain GIM5, stronger effect = lower value 0.983 | S. cerevisiae deletion strains, locus YMR219W, strain ESC1, stronger effect = lower value 0.983 | S. cerevisiae deletion strains, locus YMR263W, strain SAP30, stronger effect = lower value 0.993 | S. cerevisiae deletion strains, locus YMR307W, strain GAS1, stronger effect = lower value 1.04 | S. cerevisiae deletion strains, locus YNL128W, strain TEP1, stronger effect = lower value 0.967 | S. cerevisiae deletion strains, locus YNL153C, strain GIM3, stronger effect = lower value 0.98 | S. cerevisiae deletion strains, locus YNL298W, strain CLA4 (second series), stronger effect = lower value 0.934 | S. cerevisiae deletion strains, locus YNL322C, strain KRE1, stronger effect = lower value 0.966 | S. cerevisiae deletion strains, locus YNR030W, strain Alg12, stronger effect = lower value 0.99 | S. cerevisiae deletion strains, locus YOL006C, strain TOP1, stronger effect = lower value 0.747 | S. cerevisiae deletion strains, locus YPL055C, strain LGE1, stronger effect = lower value 0.976 | S. cerevisiae deletion strains, locus YPL241C, strain CIN2, stronger effect = lower value 1.01 | S. cerevisiae deletion strains, locus YPR135W, strain CTF4, stronger effect = lower value 0.927 | S. cerevisiae strains, strain wild type, stronger effect = lower value 0.984
